Results on 33 compounds are retold here after PubChem BioAssay AID504604 (National Center for Advancing Translational Sciences (NCATS), 2011).

Where “and” joins values, the source holds several entries; their conditions need not be identical. Identical values can stand only once. Calls of active or inactive are those of the source. The call rests on the fitted dose curve; in most records, active means well fitted inhibition curve with a large enough effect; inconclusive means small, poorly fitted or top-dose-only effect; inactive means flat fitted curve, though single readings scatter.

This assay in a line: Quantitative high throughput screen to test activity of anti-malarial compounds in the Dd2 strain of Plasmodium Falciparum. The following applies: P. falciparum Dd2 in RBCs, SYBR Green growth, 72 h. The text has this:
NIH Molecular Libraries Probe Production Network [MLPCN] NIH Chemical Genomics Center [NCGC] MLPCN Grant: R21 NS059500 Assay Provider: David Fidock and Eric Ekland, Columbia University The goal of this screen is to measure the ability of a set of anti-malarial compounds to inhibit the Dd2 strain of P. falciparum. These compounds have been screened in a delayed death phenotype assay and have been identified as inhibitors of the delated death phenotype, by inhibiting the development of the apicoplast in the malarial parasite Plasmodium falciparum (described below) The biochemical processes that make this organelle essential for erythrocytic stage parasites are not well understood. However, antibiotics, such as azithromycin and tetracycline, which target the apicoplast translational machinery, have a potent antimalarial effect. […] We have developed a cell-based assay that measures parasite growth based on the expression of an integrated copy of a firefly luciferase reporter. To detect small molecules that cause this 'delayed death' phenotype, erythrocytes infected with the luciferase-expressing parasites were incubated with compounds for either one or two generations, corresponding to 48 and 96 hours, respectively. Compounds that inhibit parasite growth in the second generation, but not the first, should be enriched in antimalarials that target the apicoplast. Growth inhibition is detected by a decrease in luciferase activity
3 ul culture medium was dispensed into black clear-bottom plates (aurora) with multidrop Combi followed by a pin-transfer of […] compounds and positive control into assay plates. (Controls: 1 mM Artemisinin 1:2 dilution in duplicate Multi-Drop dispense of P. falciparum infected RBCs (0.3% parasitemia, 2.5% hematocrit final concentration) followed by 72 hr incubation (37C, 5% CO2). Multi-drop dispense 2 ul 10 X SYBR Green lysis buffer ([…] Tris-HCl, 10 mM EDTA, 0.16% saponin (w/v), 1.6% Triton-X (v/v), 10 x SYBR Green I supplied as 10,000 x final concentration by Invitrogen) into assay plates. Incubated at Room temperature, overnight in the dark and then read using Envision (Perkin Elmer) with fluorescence intensity at 485 nm excitation and 535 nm emission wavelengths.
`C=CCOC(=O)N(C)C[C@H]1OCCCC[C@H](C)Oc2ccc(NC(=O)Nc3ccccc3)cc2C(=O)N([C@@H](C)CO[Si](C)(C)C(C)(C)C)C[C@H]1C`: the Potency was 565 nM (active).
As to `C[C@@H]1CN([C@@H](C)CO)C(=O)c2cc(NC(=O)Nc3ccccc3)ccc2O[C@@H](C)CCCCO[C@H]1CN(C)S(=O)(=O)c1cccc(F)c1`, the Potency was 50.4 nM (active).
In the case of `C[C@@H]1CN([C@@H](C)CO)C(=O)c2cc(NC(=O)Nc3ccccc3)ccc2O[C@@H](C)C/C=C/CO[C@H]1CN(C)S(=O)(=O)c1ccc(F)cc1`, the Potency was 565 nM (active).
With `C=CCOC(=O)N(C)C[C@@H]1OCCCC[C@H](C)Oc2ccc(NC(=O)Nc3ccccc3)cc2C(=O)N([C@H](C)COC(=O)c2ccccc2)C[C@H]1C`, the Potency was 896 nM (active).
To `C[C@@H]1CN(CCO)C(=O)c2cc(NC(=O)Nc3ccccc3)ccc2O[C@@H](C)CCCCO[C@H]1CN(C)S(=O)(=O)c1ccc(F)cc1` belongs 2520 nM (active); to `CC(C)NC(=O)Nc1ccc2c(c1)C(=O)N([C@@H](C)CO)C[C@@H](C)[C@H](CN(C)S(=O)(=O)c1ccc(F)cc1)OCCCC[C@H](C)O2`, 1790 nM (active).
On to `COc1ccc(COC[C@H](C)N2C[C@@H](C)[C@H](CN(C)Cc3ccc(OC)cc3)OCCCC[C@H](C)Oc3ccc(NC(=O)Nc4ccccc4)cc3C2=O)cc1`, for which the Potency was 798 nM (active).
Take `C[C@@H]1CN(C)C(=O)c2cc(NC(=O)Nc3ccccc3)ccc2O[C@@H](C)CCCCO[C@@H]1CN(C)S(=O)(=O)c1ccc(F)cc1`: the Potency is 3570 nM (active).
Consider `C=CCOC(=O)N(C)C[C@@H]1OCCCC[C@H](C)Oc2ccc(NC(=O)Nc3ccccc3)cc2C(=O)N([C@@H](C)CO)C[C@H]1C`, for which the Potency was 1260 nM (active).
Regarding `C[C@@H]1CN([C@@H](C)CO)C(=O)c2cc(NC(=O)Nc3ccccc3)ccc2O[C@@H](C)CCCCO[C@H]1CN(C)S(=O)(=O)c1ccccc1F`, the Potency is 2000 nM (active).
The result for `C[C@@H]1CN([C@@H](C)CO)C(=O)c2cc(N)ccc2O[C@@H](C)CCCCO[C@H]1CN(C)S(=O)(=O)c1ccc(F)cc1` reads 711 nM (active); that for `C[C@@H]1CN([C@@H](C)CN=[N+]=[N-])C(=O)c2cc(NC(=O)Nc3ccccc3)ccc2O[C@@H](C)CCCCO[C@H]1CN(C)S(=O)(=O)c1ccc(F)cc1`, 56.5 nM (active); that for `C[C@@H]1CN([C@@H](C)CO)C(=O)c2cc(NC(=O)Nc3ccccc3)ccc2O[C@@H](C)CCCCO[C@H]1CN(C)S(=O)(=O)c1ccc(C(F)(F)F)cc1`, 1130 nM (active).
Regarding `C[C@@H]1CN([C@H](C)CO[Si](C)(C)C(C)(C)C)C(=O)c2cc(NC(=O)Nc3ccccc3)ccc2O[C@@H](C)CCCCO[C@H]1CN(C)S(=O)(=O)c1ccc(F)cc1`, the Potency is 565 nM (active).
The result for `COc1ccc(COCCN2C[C@@H](C)[C@H](CN(C)S(=O)(=O)c3ccc(F)cc3)OCCCC[C@H](C)Oc3ccc(NC(=O)Nc4ccccc4)cc3C2=O)cc1` reads 252 nM (active).
To `C[C@@H]1CN(CCO[Si](C)(C)C(C)(C)C)C(=O)c2cc(NC(=O)Nc3ccccc3)ccc2O[C@@H](C)CCCCO[C@H]1CN(C)S(=O)(=O)c1ccc(F)cc1` belongs 225 nM (active); to `C[C@@H]1CN([C@@H](C)CO)C(=O)c2cc(NC(=O)Nc3ccccc3)ccc2O[C@@H](C)CCCCO[C@H]1CN(C)C(=O)OC(C)(C)C`, 2250 nM (active).
As for `C[C@@H]1CN([C@@H](C)CO)C(=O)c2cc(Nc3nc4ccccc4o3)ccc2O[C@@H](C)CCCCO[C@H]1CN(C)S(=O)(=O)c1ccc(F)cc1`, the Potency is 2000 nM (active).
The result for `COCCOCOC[C@H](C)N1C[C@@H](C)[C@H](CN(C)S(=O)(=O)c2ccc(F)cc2)OCCCC[C@H](C)Oc2ccc(NC(=O)Nc3ccccc3)cc2C1=O` reads 35.7 nM (active).
To `Cc1noc(C)c1NC(=O)Nc1ccc2c(c1)C(=O)N([C@@H](C)CO)C[C@@H](C)[C@H](CN(C)S(=O)(=O)c1ccc(F)cc1)OCCCC[C@H](C)O2` belongs 634 nM (active); to `C[C@@H]1CN([C@@H](C)COC(C)(C)C)C(=O)c2cc(NC(=O)Nc3ccccc3)ccc2O[C@@H](C)CCCCO[C@H]1CN(C)S(=O)(=O)c1ccc(F)cc1`, 3.6 nM (active); to `C[C@@H]1CCCCO[C@@H](CN(C)Cc2ccc(F)cc2)[C@H](C)CN([C@@H](C)CO)C(=O)c2cc(NC(=O)Nc3ccccc3)ccc2O1`, 6340 nM (active).
`COCOC[C@H](C)N1C[C@@H](C)[C@H](CN(C)S(=O)(=O)c2ccc(F)cc2)OCCCC[C@H](C)Oc2ccc(NC(=O)Nc3ccccc3)cc2C1=O`: the Potency is 28.3 nM (active).
As to `C[C@@H]1CN([C@@H](C)CO)C(=O)c2cc(NC(=O)Nc3ccccc3)ccc2O[C@@H](C)CCCCO[C@H]1CN(C)S(=O)(=O)c1cccnc1`, the Potency was 4490 nM (active).
To `C[C@@H]1CN([C@@H](C)COC(=O)c2ccccc2)C(=O)c2cc(NC(=O)Nc3ccccc3)ccc2O[C@@H](C)CCCCO[C@H]1CN(C)C(=O)OC(C)(C)C` belongs 798 nM (active); to `CC(C)N1C[C@@H](C)[C@H](CN(C)S(=O)(=O)c2ccc(F)cc2)OCCCC[C@H](C)Oc2ccc(NC(=O)Nc3ccccc3)cc2C1=O`, 56.5 nM (active).
The result for `C[C@@H]1CN([C@@H](C)CO)C(=O)c2cc(NC(=O)Nc3ccccc3)ccc2O[C@@H](C)C/C=C\CO[C@H]1CN(C)S(=O)(=O)c1ccc(F)cc1` reads 1260 nM (active); that for `C[C@@H]1CCCCO[C@H](CN(C)C(=O)Nc2ccc(F)cc2)[C@H](C)CN([C@@H](C)CO)C(=O)c2cc(NS(=O)(=O)c3ccccc3)ccc2O1`, 504 nM (active); that for `C[C@@H]1CN([C@@H](C)CO[Si](C)(C)C(C)(C)C)C(=O)c2cc(NC(=O)Nc3ccccc3)ccc2O[C@@H](C)CCCCO[C@H]1CN(C)S(=O)(=O)c1ccc(F)cc1`, 5 nM (active).
With `C[C@@H]1CN([C@@H](C)COC(=O)c2ccccc2)C(=O)c2cc(NC(=O)Nc3ccccc3)ccc2O[C@@H](C)CCCCO[C@H]1CN(C)S(=O)(=O)c1ccc(F)cc1`, the Potency was 179 nM (active).
For the compound `C[C@@H]1CN([C@@H](C)COC(=O)C(C)(C)C)C(=O)c2cc(NC(=O)Nc3ccccc3)ccc2O[C@@H](C)CCCCO[C@H]1CN(C)S(=O)(=O)c1ccc(F)cc1`, the Potency is 50.4 nM (active).
To `Cc1noc(C)c1NC(=O)Nc1ccc2c(c1)C(=O)N(C(C)C)C[C@@H](C)[C@H](CN(C)S(=O)(=O)c1ccc(F)cc1)OCCCC[C@H](C)O2` belongs 179 nM (active) and 2.52 µM (active); to `C[C@@H]1CN([C@@H](C)CO)C(=O)c2cc(NC(=O)Nc3ccccc3)ccc2O[C@@H](C)CCCCO[C@H]1CN(C)Cc1ccc(C(F)(F)F)cc1`, 1590 nM (active).
